# Sampled rows, rich in hits. Any-hit rate of the full collection: about 1.4%.
# TrxR1 substrate – is turned over as a substrate by rat TrxR1. purified TrxR1 substrate turnover, NADPH consumption readout. Potency, µM (top dose mostly 114 µM), inactives show at the highest dose activity change, negative = substrate turnover. 390,000 compounds, 0.01% hits. AID 588456; further: potency means the concentration at half of the fitted maximal effect; on the % scale 0 is the no-effect control and ±100 the full control effect; nearly all actives have a fitted effect of over 50% in size
# Target sequence (O89049 whole entry, looked up): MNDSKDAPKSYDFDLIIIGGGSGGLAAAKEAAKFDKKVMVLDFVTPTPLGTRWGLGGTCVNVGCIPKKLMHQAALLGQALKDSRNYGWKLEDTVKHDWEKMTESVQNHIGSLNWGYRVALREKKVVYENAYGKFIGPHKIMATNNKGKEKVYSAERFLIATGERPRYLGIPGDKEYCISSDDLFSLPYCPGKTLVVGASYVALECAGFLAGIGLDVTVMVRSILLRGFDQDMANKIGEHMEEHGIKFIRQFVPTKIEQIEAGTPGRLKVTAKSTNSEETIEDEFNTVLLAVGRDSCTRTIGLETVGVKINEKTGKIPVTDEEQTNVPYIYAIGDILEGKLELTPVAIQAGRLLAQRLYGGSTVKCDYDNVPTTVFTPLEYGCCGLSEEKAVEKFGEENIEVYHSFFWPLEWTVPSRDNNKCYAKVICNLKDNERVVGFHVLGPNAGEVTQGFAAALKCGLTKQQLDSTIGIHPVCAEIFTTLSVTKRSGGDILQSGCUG
#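 Rat TrxR1, dispensed at 90 nM, was prereduced with 400 uM NADPH (final) for 5 min at ~22 deg C, then incubated with compound 15 min before 400 uM selenite. A first-read NADPH fluorescence drop versus no-compound background flagged substrates.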
# rTrxR1 inhibitor – rat TrxR1 inhibition. O89049. recombinant rTrxR1, NADPH fluorescence consumption, selenite substrate. Potency, µM (titrated, usually from 114 µM), for the others: at the highest dose activity change, negative = inhibition, actives largely listed as inhibitors. 390,000 compounds, 1% hits; further: potency means the concentration at half of the fitted maximal effect; on the % scale 0 is the no-effect control and ±100 the full control effect; nearly all actives have a fitted effect of over 65% in size
#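 Rat TrxR1 (90 nM in the dispensed reagent) was pre-reduced with 400 uM NADPH for 5 min at room temperature, then incubated with compound for 15 min. After 400 uM selenite was added, NADPH fluorescence (Ex 340/Em 450 nm) was followed for 8 min.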
# Akt phos inh – Akt phosphorylation inhibition | Neuro2A IGF-stimulated pAkt S473 HTRF, 20 min; stronger effect = lower value | activity change, % for hits at 50 µM | 360,000 compounds, 0.32% hits; in the data active means activity change below about -80%; inconclusive means mostly about -51% to -80%; further: on the % scale 0 is the no-effect control and ±100 the full control effect
#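 Single-point screen (50 µM final compound) in Neuro2A cells stimulated 20 min with 6 nM IGF at 37 deg C. After lysis, Ser473-phosphorylated Akt read by HTRF (ex 330 nm, em 615/665 nm) as the 665/615 ratio.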
# N370S GC mod – inhibitors or activators of N370S glucocerebrosidase for Gaucher disease. P04062. N370S GC spleen homogenate, 4MU-glucoside fluorescence. Potency, µM (highest dose often 59.4 µM), for inactives: top-dose activity change, negative = inhibition, most hits filed as inhibitors. 330,000 compounds, 0.092% hits. AID 2101;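 further: potency means the concentration at half of the fitted maximal effect; 0% = full enzyme activity and -100% = no enzyme basal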
# AT treatment – potential ataxia-telangiectasia treatments restoring KAP-1 phosphorylation | F2112 A-T fibroblasts, KAP-1 phosphorylation AlphaLISA; neocarzinostatin DNA damage 30 min before lysis | Potency, µM (doses to about 57.5 µM), inactives show top-dose activation, actives largely listed as activators | 320,000 compounds, 0.19% hits | AID 485349; further: potency means the concentration at half of the fitted maximal effect; % of control where 0% means no effect; nearly all actives have a fitted effect of over 45% in size
#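 hTERT-immortalized A-T patient fibroblasts (F2112), 500 cells/well in OPTI-MEM, 1% FBS, got compounds for 60 min, then NCS for 30 min at 37C. Lysates were then assayed for phospho-KAP-1 by AlphaLISA (anti-pKAP1 donor, anti-KAP1 acceptor beads), 6 hr at 25C.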
# Pin1 inh – inhibitors of human Pin1. Q13526. Pin1 FP peptide displacement, HiFluor488, 10 min. Potency, µM (series often up to 115 µM), for inactives: at the top dose activity, negative = inhibition, actives largely listed as inhibitors. 390,000 compounds, 0.009% hits; active means well fitted inhibition curve with a large enough effect in the polarisation, with a control signal flat, not every such curve was filed as active; inconclusive means small, poorly fitted or top-dose-only effect, or effect the other way, or a change in a side signal; inactive means no such curve, though single readings can be large or run the other way; the % refers to the polarisation; further: potency means the concentration at half of the fitted maximal effect; on the % scale 0 is the no-effect control and ±100 the full control effect
# Numbers without * were called inactive; i = inactive; u = inconclusive; x = no result shown; [ ] = dose if it differs, or a comment. Unless noted, the call rests on the fitted dose curve; in most records, active means well fitted curve in the direction sought with a large enough effect; inconclusive means small, poorly fitted or top-dose-only effect, or another doubt; inactive means no such curve, though single readings can be large; an effect the other way counts as inactive or inconclusive.
SMILES,TrxR1 substrate,rTrxR1 inhibitor,Akt phos inh,N370S GC mod,AT treatment,Pin1 inh
Cc1nc2ccc3nc(NC(=O)c4ccc5c(c4)OCCO5)sc3c2s1,17.4%[57.1 µM],35.7%[57.1 µM],i,2.2%,25.1µM*,u
CCOC(=O)c1cnn(-c2ccccn2)c1N,7.3%[57.1 µM],10.8%[57.1 µM],i,0.0%,-6.8%,2.2%
O=C(OCn1ncc(Cl)c(Cl)c1=O)c1ccc(C(F)(F)F)cc1,-7.2%,17.8µM*,i,12.4%,-0.7%,-1.8%
O=C(O)CC1NC(=S)N(c2ccccc2)C1=O (stereo not given),6.6%,15.8%,i,4.3%,2.5%,-2.9%
Cc1ccc(NC(=O)c2nc(S(=O)(=O)Cc3ccccc3)ncc2Cl)cc1,-1.5%,8.91µM*,i,-2.1%,-14.0%,0.9%
C#CCOCCOCCOCCNc1nc(N2CCN(C(=O)CCCCCCCCCCNC(=O)[C@H](CCCCN)n3cc(C)nn3)CC2)nc(N2CCN(C(=O)CCCCCCCCCCNC(=O)[C@@H]([C@H](C)CC)n3cc(CCCCCN)nn3)CC2)n1,x,x,x,17.8µM*,-2.5%,x
CCN(CC)CCNC(=O)c1ccc(NC(=O)c2cc(-c3ccco3)nc3ccccc23)cc1,21.4%,u,i,-0.5%,8.6%,u
O=C(CCCl)Nc1cccc2cccnc12,8.8%,12.6µM*,x,x,x,-2.5%
CCn1c(SCc2ccc(C(=O)Nc3nccs3)cc2)nnc1-c1ccc(NC(C)=O)cc1,-1.5%,5.2%,-107.4%*,6.9%[12.8 µM],-4.2%,9.2%
O=C(CSc1nnc(SCc2ccccc2)s1)N/N=C/C=C/c1ccccc1[N+](=O)[O-],-8.8%,10.4%[57.1 µM],i,7.2%,-8.7%,-6.1%
c1cncc(-c2nc(-c3ccco3)cs2)c1,13.1%[57.1 µM],35.5µM*,i,1.8%,1.5%,2.4%
Cc1ccc(S(=O)(=O)c2nc(-c3ccccc3)oc2N2CCN(c3ccccc3)CC2)cc1,7.7%,23.0%,x,x,x,-1.9%
O=C(N1CCc2cc([S+](=O)([O-])N3CCN([S+](=O)([O-])c4c(F)cccc4F)CC3)ccc2C1)C(F)(F)F,x,x,x,x,x,-2.8%
CC(=O)N1CCN(C(=O)CC2OC(=O)c3ccccc32)CC1 (stereo not given),0.4%[57.1 µM],2.51µM*,i,-2.7%,-2.8%,u
COc1ccc(C(=O)COC(=O)c2cccs2)cc1,-7.5%,16.4%,i,x,7.7%,-3.4%
COc1cc(C/C=C\c2ccccc2)c(OC)cc1O,x,x,x,-7.5%,x,x
COc1ccc(Nc2nc(C#N)nc(NC3CCCC3)n2)cc1,x,x,x,x,x,8.0%
CCCN1CCN(C(=O)c2oc3ccccc3c2NC(=O)COc2ccc(OC)cc2)CC1,4.7%,22.4µM*,x,0.5%,4.3%,-2.3%
COc1cccc(CN2CC(C(=O)NCCc3ccc(C)o3)CCC2=O)c1 (stereo not given),6.7%,20µM*,i,-4.3%,2.9%,-6.4%
CCN(CC)c1ccc(NC(=S)NC(=O)C2CCC2)cc1,7.8%,44.7µM*,i,-4.9%,-0.4%,10.4%
CCN(CC)C(=O)c1sc(NC(=O)Cc2ccccc2)c(C#N)c1C,-7.5%,-9.6%,-115.2%*,17.5%,4.7%,6.1%
Cc1nc(SCC(=O)NC(C)c2ccccc2)c2oc3ccccc3c2n1 (stereo not given),-11.2%,-9.0%,i,-22.1%,-5.6%,3.8%
Cc1cc(=O)oc2cc(OC(=O)c3ccccc3)ccc12,17.0%,8.8%,i,u,10.2%,-3.7%
COC(C/C=C\C(=O)[C@H](C)OCc1ccccc1)OC,-2.7%,44.7µM*,i,x,x,-4.7%
CN(C)c1ccc2c(-c3ccccc3)c3ccc(=[N+](C)C)cc-3oc2c1,x,x,x,0.6%,x,x
O=C(Nc1ccccc1Br)C1CC(=O)N(c2ccc3c(c2)OCCO3)C1 (stereo not given),0.5%,14.2%,i,0.3%,4.5%,0.4%

# Bioassay records (PubChem)
